Drawing on PubChem BioAssay (NCATS), this text covers Potency for eleven compounds.

Results filed as inconclusive are left out. Activity calls are given as the source filed them. Calls follow the shape of the dose curve; as a rule, active = well fitted cell-killing curve with a large enough effect; inconclusive = small, poorly fitted or top-dose-only effect; inactive = flat fitted curve, though single readings scatter.
Potency is read from the fitted curve at half-maximal effect.

The experiment is described as follows: qHTS of pediatric cancer cell lines to identify multiple opportunities for drug repurposing: Primary screen for TC32 cells (AID 1347089). Also: nearly all actives have a fitted effect of over 60% in size. The settings on record: TC32 Ewing sarcoma viability, CellTiter-Glo luminescence, 48 h; series mostly up to 45.8 µM. The procedure, abridged: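 A viability screen of TC32 cells was run over 48 h, with primary MIPE doses spanning 0.78 nM–46 µM and NPC doses 0.59 nM–46 µM. ATP luminescence (CellTiter-Glo) served as the read-out.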
A general note: Quantitative high-throughput screening tests each substance at several concentrations.
For `OCCCNc1cc(-c2ccnc(Nc3cccc(Cl)c3)n2)ccn1`, the Potency was 370 nM (active).
In the case of `CNC(=O)c1c(F)cccc1Nc1nc(Nc2cc3c(cc2OC)CCN3C(=O)CN(C)C)nc2[nH]ccc12` it was 5870 nM (active); in that of `Cc1c(CN2CCN(S(C)(=O)=O)CC2)sc2c(N3CCOCC3)nc(-c3cnc(N)nc3)nc12`, 294 nM (active); in that of `C=C1C(=CC=C2CCCC3(C)[C@@H]([C@H](C)C=CC=CC(O)(CC)CC)CC[C@@H]23)C[C@@H](O)C[C@@H]1O` (stereo partly specified), “inactive”.
In the case of `COc1ccc2c(OCc3nnc4ccc(-c5ccccc5)nn34)ccnc2c1` it was “inactive”; in that of `COc1cc(C)c(Sc2cnc(NC(=O)c3ccc(CNC(C)C(C)C)cc3)s2)cc1C(=O)N1CCN(C(C)=O)CC1` (stereo unspecified), 7390 nM (active).
For `CC[C@@H]1C(=O)N(C)c2cnc(Nc3ccc(C(=O)NC4CCC(N5CCN(CC6CC6)CC5)CC4)cc3OC)nc2N1C(C)C` (stereo partly specified) the value was 370 nM (active).
For the compound `COc1cc2c(Oc3ccc(-c4cnc(Nc5ccc(F)cc5)n(C)c4=O)cc3F)ccnc2cc1OCCCN1CCOCC1`, the Potency was 11700 nM (active).
On to `CCCNC(=O)Nc1ccc(Oc2ncnc3cc(OC)c(OC)cc23)cc1Cl`, for which the Potency result was “inactive”.
In the case of `CCC1=C[C@@H]2CN(C1)Cc1c([nH]c3ccccc13)[C@@](C(=O)OC)(c1cc3c(cc1OC)N(C)[C@@H]1[C@@](O)(C(=O)OC)[C@H](OC(C)=O)[C@]4(CC)C=CCN5CC[C@]31[C@@H]54)C2`, the Potency is 104 nM (active).
For `Cc1cn(-c2cc(NC(=O)c3ccc(C)c(Nc4nccc(-c5cccnc5)n4)c3)cc(C(F)(F)F)c2)cn1` the value was “inactive”.
